MEX-5 binding: C. elegans MEX-5 TCR-2 RNA binding activity; Q9XUB2; activity score (negative = inhibition of binding), % at 10 µM; hit rate 0.38% among 300,000; MEX-5/FITC-TCR2 RNA binding, fluorescence polarization; hits give low values;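 active = inhibition past about -25% in most replicates, and total fluorescence under double the plate's negative control median, limit read from the data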
Target sequence (Q9XUB2 whole entry, looked up): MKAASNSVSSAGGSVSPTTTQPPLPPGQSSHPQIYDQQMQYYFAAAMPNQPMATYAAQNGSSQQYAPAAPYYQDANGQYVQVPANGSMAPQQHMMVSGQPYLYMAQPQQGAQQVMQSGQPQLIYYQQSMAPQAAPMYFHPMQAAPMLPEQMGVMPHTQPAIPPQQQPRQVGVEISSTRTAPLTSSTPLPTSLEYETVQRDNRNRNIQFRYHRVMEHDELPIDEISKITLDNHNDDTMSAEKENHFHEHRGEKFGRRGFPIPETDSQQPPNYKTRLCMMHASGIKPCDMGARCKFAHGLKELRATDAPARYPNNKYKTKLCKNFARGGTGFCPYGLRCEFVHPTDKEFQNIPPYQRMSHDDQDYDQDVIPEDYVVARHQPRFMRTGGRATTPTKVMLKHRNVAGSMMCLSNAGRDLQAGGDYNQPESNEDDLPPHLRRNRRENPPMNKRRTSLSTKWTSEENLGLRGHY
EBNA-1 inhibitor: blocks EBNA-1 binding to DNA; EBNA-1 DNA binding, fluorescence polarization; inhibition, % at 14.8 µM; hit rate 0.34% among 300,000; in the data active = inhibition above about 28%
ZTA DNA inh: blocks Epstein-Barr virus ZTA, an EBNA-1 counter-screen; hit rate 0.15% among 320,000; inhibition, % at 11 µM; ZTA-DNA binding, fluorescence polarization; in the data active = inhibition above about 33%
EBV gp42 block: blocks Epstein-Barr virus glycoprotein 42 binding; Fluorescence polarization binding assay, mP read-out; inhibition, % (tested at 21.74 µM); hit rate 0.42% among 220,000; AID 1085; in the data active = inhibition above about 50%
Hits are given with their value; n = inactive; u = inconclusive; x = no result given; + = active, no number. Sampled rows, rich in hits. Any-hit rate of the full collection: about 1%.

SMILES	MEX-5 binding	EBNA-1 inhibitor	ZTA DNA inh	EBV gp42 block
CCOc1ccc(NC(=O)CN(C)C(=O)c2cc(S(=O)(=O)N3CCCCC3)ccc2C)cc1OCC	n	n	n	x
CSc1nsc(SCC(=O)Nc2nc3ccc(C)cc3s2)n1	n	32	n	n
CN(C)c1ccc(-c2nnc(-c3ccc(S(=O)(=O)C(F)F)cc3)o2)cc1	-34	n	n	n
O=C(COC(=O)/C=C/c1ccc(Cl)cc1Cl)Nc1ccc2c(c1)OCCO2	n	n	n	n
COc1ccc(C(=O)NC2CC(C)(C)Cc3c2cnn3-c2ccccc2)cc1OC (stereo not given)	x	n	n	x
C=CCN1C(=O)/C(=C/c2ccc(N(C)C)cc2)S/C1=N\c1nnc(CC)s1	n	x	x	52.9
O=c1c2ccccc2c(C=Nc2cccc(O)c2)c(O)n1-c1ccc2c(c1)OCO2	n	n	n	50.5
O=C(Cc1ccccc1)Nc1scc(-c2ccccc2)c1C(=O)N1CCOCC1	n	n	n	n
CCC(C)N1C(=O)/C(=C/c2c(NCCCOC(C)C)nc3c(C)cccn3c2=O)SC1=S (stereo not given)	x	n	n	130
CC1CC(=O)c2c(cc3c(-c4c(O)cc(O)c5c(O)c6c(cc45)OC(C)CC6=O)c(O)cc(O)c3c2O)O1 (stereo not given)	-35	n	n	n
CS(=O)(=O)NN1C(=O)c2ccccc2NC1c1cccc(O)c1 (stereo not given)	n	n	n	n
CCOc1ccc2c(c1)/C(=N/N1C(=O)c3ccccc3C1=O)C(=O)N2	n	n	n	n
CCCCOc1[nH]c2nc(-c3ccco3)n(Cc3ccco3)c(=N)c2c1C#N	n	n	n	55
COc1ccc(C(CC(=O)N2CCCCC2)c2c(OC)cc(OC)c3c(-c4ccccc4)cc(=O)oc23)cc1 (stereo not given)	n	n	n	n
O=[N+]([O-])c1cccc(-c2cn3nc(-c4ccccc4)c(-c4ccccc4)nc3n2)c1	-44.3	n	n	71.9
CCN1C(=O)/C(=C2/C=Cc3ccccc3N2C)OC1=S	-28	n	n	n
CCN(CC)c1ccc2c(-c3ccc(S(=O)(=O)O)cc3S(=O)(=O)[O-])c3ccc(=[N+](CC)CC)cc-3oc2c1	u	200.0	+	x
Cc1ccc(/C=c2\sc3nc(-c4cccnc4)nn3c2=O)cc1	n	n	n	86
O=C(OCCN1C(=O)c2ccccc2C1=O)c1cc(S(=O)(=O)N2CCOCC2)ccc1F	n	n	n	n
CCN(CC)S(=O)(=O)c1ccc2c(c1)nc(SCC(=O)N(C)C1CCS(=O)(=O)C1)n2CC (stereo not given)	n	n	n	x
COc1cc(CCC(=O)N2CCN(c3ncccn3)CC2)cc(OC)c1OC	n	n	n	86
COCC(=O)N1CCC(Oc2ccc(C(=O)N3C[C@@H]4CCC[C@H]3C4)cc2)CC1	n	x	x	x
O=C(O)CSc1nc2sc3c(c2c(=O)n1-c1ccccc1)CCC3	n	n	n	n
CC(=O)Nc1ccc(S(=O)(=O)N2CCC3(CC2)OCCO3)cc1	n	n	n	x
CC(=O)Nc1ccc(Nc2c3c4c(cccc4n(C)c2=O)C(=O)c2ccccc2-3)cc1	n	n	n	141
SMILES	MEX-5 binding	EBNA-1 inhibitor	ZTA DNA inh	EBV gp42 block
COCCN(C(=O)Cn1c(C(F)(F)F)nc2ccccc21)c1c(N)n(Cc2ccccc2)c(=O)[nH]c1=O	n	n	n	x
OCCN(CCO)c1nc(N2CCCCC2)c2nc(N(CCO)CCO)nc(N3CCCCC3)c2n1	x	x	x	135
COc1ccc(NS(=O)(=O)c2cccc(C(=O)NCc3ccccc3CN3CCCC3)c2)cc1	x	x	n	x
Cc1cc(NC(=O)CSc2nnc(NC(=O)C3CC(=O)N(c4ccccc4C)C3)s2)no1 (stereo not given)	n	n	n	n
NC(=O)c1c(NC(=O)c2c(F)cccc2F)sc2c1CCN(Cc1ccccc1)C2	-35	n	n	x
COc1ccccc1Nc1nc(C)nc2c1oc1ccccc12	n	n	n	x
O=c1c2ccccc2nc2n1CC/C2=C\c1ccccc1[N+](=O)[O-]	x	x	x	65.8
O=Cc1ccc2oc3nc4n(c(=O)c3c(=O)c2c1)CCCS4	n	n	n	85
NC(=S)N/N=C/c1ccccc1O	n	n	n	n
O=C(OCCN1C(=O)c2cccc3c(N4CCOCC4)ccc(c23)C1=O)c1ccc(Cl)cc1	u	n	n	123
Nn1c(-c2ccc(F)cc2)nc2ccccc2c1=O	n	n	n	x
CC(=O)NNC(=O)c1sc(=S)n2c1[nH]c(=O)c1sccc12	-49	n	n	n
CSCC(C)N1CCC(n2nccc2NC(=O)CCCc2ccccc2)CC1 (stereo not given)	-64.1	n	n	x
CCCNC(=O)Cn1c(=O)/c(=C\c2ccc(-c3cccc([N+](=O)[O-])c3)o2)s/c1=C\C(=O)C(C)(C)C	n	n	n	69
Nc1nc(NCCO)nc(N2CCCCCC2)c1[N+](=O)[O-]	n	n	n	x
Nc1ccc2c3c(cccc13)C(=O)N(c1ccccc1)C2=O	u	x	x	162
Nc1ccc(N)c(C(=O)O)c1	n	n	n	108
O=C(Nc1ccc(Cl)cc1)Nc1nnc(-c2ccncc2)s1	n	n	n	77
COc1cccc(C(=O)Oc2ccc3ccc(=O)oc3c2)c1	n	n	n	x
CCC(Oc1ccccc1)C(=O)Nc1cc(C)on1 (stereo not given)	n	n	n	n
O=C(Nc1ccc(F)cc1)Nc1nnc(-c2ccncc2)s1	n	n	n	n
Cc1ccc2sc(NNC(=O)c3cc(=O)c4ccccc4o3)nc2c1C	-64.0	n	n	n
COC(=O)C1=C(C)N(c2ccccc2)/C(=C/c2ccco2)C1=O	-28.4	n	n	n
CC1C2(C)OC(=N)C(C#N)(C(C)O2)C1(C#N)C#N (stereo not given)	-30.4	n	n	n
COc1cccc(C(C(=O)NC2CCCC2)N(C(=O)CNC(=O)c2ccco2)c2cccnc2)c1 (stereo not given)	n	n	n	x
SMILES	MEX-5 binding	EBNA-1 inhibitor	ZTA DNA inh	EBV gp42 block
NS(=O)(=O)c1ccc(CCNC(=O)c2cnc(Cl)c(Cl)c2)cc1	n	n	n	x
CC(C)(C)c1ccc(OCC(=O)NCC(c2cccs2)N2CCOCC2)cc1 (stereo not given)	n	n	n	x
O=[N+]([O-])c1ccc(-c2cn3nc(-c4ccccc4)c(-c4ccccc4)nc3n2)cc1	n	n	n	110.8
CC(OC(=O)CN1C(=O)NC2(CCCC2)C1=O)c1ccc(F)cc1 (stereo not given)	x	x	n	x
CCN(CC)CCN(C(=O)/C=C/c1cccs1)c1nc2ccc(C)cc2s1	n	n	n	x
CC1CCN(Cc2c(O)ccc3c2O/C(=C\c2ccco2)C3=O)CC1	u	n	n	n
CCCn1c(SCCc2ccccc2)nc2c1c(=O)[nH]c(=O)n2C	n	n	n	115.0
CC1(OC(=O)c2cnc3ccccc3n2)C(=O)C=C2C=C(C3CC3)OC=C2C1=O (stereo not given)	-53	28	48	x
CCCN(CCC)S(=O)(=O)c1ccc(C(=O)OCCN2C(=O)c3cccc4c(N5CCOCC5)ccc(c34)C2=O)cc1	u	n	n	135
O=C(Nc1nc2c(s1)CN(Cc1ccccc1)CC2)c1cccc(S(=O)(=O)N2CCc3ccccc32)c1	n	n	n	111
N#CC1=C(N)OC2=C(CC/C2=C\c2ccccc2Cl)C1c1ccccc1Cl (stereo not given)	n	n	n	n
Cc1ccc(Cl)c2c1=NC(=O)C=2c1[nH]c(=S)[nH]c1O	-45	n	n	n
COc1ccc(CCN(C)C(=O)c2c(C)nn(-c3ccccc3)c2C)cc1OC	n	n	n	x
O=C(/C=C/c1ccc(O)c(O)c1)O[C@H](Cc1ccc(O)c(O)c1)C(=O)O	-98	x	x	n
CNC(=O)c1c(NC(=O)c2ccc(S(=O)(=O)N3CCCCC3C)cc2)sc2c1CCN(C)C2 (stereo not given)	-26	n	n	x

Screening data as filed in PubChem BioAssay.
